This passage reports Potency results from PubChem BioAssay (NCATS).

Experiment in all cases: qHTS profiling for inhibitors of Plasmodium falciparum proliferation (AID 504749); note: nearly all actives have a fitted effect of over 60% in size
Holding throughout (conditions): P. falciparum in erythrocytes, SYBR Green DNA, 72 h; series mostly up to 28.7 µM
For orientation: Quantitative high-throughput screening tests each substance at several concentrations.

The test system of one test is AA1029. The method in brief: (§1)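 SYBR Green fluorescence (ex 485 nm, em 535 nm) reports parasite DNA after 72 h compound exposure of infected red cells at 0.3% parasitemia, 2.5% hematocrit; signal normalized to 0.29 uM artemisinin and vehicle wells.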
In the next test the test system is ATS95. The method in brief: as §1
The next test has as its system C2A. The method in brief: as §1
A further test relates to CP211. The method in brief:
as §1

A further test concerns CP215. The method in brief:
as §1

In the next test the test system is CP217. A digest of the protocol:
as §1

The next test deals with CP252. The method in brief:
as §1

The next test deals with CP256. The method in brief:
as §1

In another test the test system is CP260. The method in brief:
as §1

The test system of another test is CP268. The method in brief: as §1
A further test relates to CP269. A digest of the protocol:
as §1

Another test concerns CP286. The method in brief: as §1
The next test has as its system DIV14. The method in brief:
as §1

For another test, the system named is DIV17. A digest of the protocol: as §1
For another test, the system named is JCK. The method in brief:
as §1

Another test has as its system N140. The method in brief:
as §1

Another test concerns P93_24. The method in brief:
as §1

In a further test the test system is PC15. A digest of the protocol: as §1
The test system of another test is PC26. A digest of the protocol: as §1
In the next test the test system is TAB165. A digest of the protocol:
as §1

Inconclusive results are not listed. Calls of active or inactive are those of the source. Calls come from the whole dose curve; as a rule, active = well fitted inhibition curve with a large enough effect; inconclusive = small, poorly fitted or top-dose-only effect; inactive = flat fitted curve, though single readings scatter.
Potency is the fitted concentration of half-maximal effect.

Regarding `C[C@@]12C(=O)OC(=O)[C@]1(C)[C@H]1CC[C@@H]2O1`, the Potency was 3.16 µM (active) with AA1029; 3.98 µM (active) with ATS95; 3.98 µM (active) in the test on C2A; 5.1 µM (active) in the test on CP211; 2.28 µM (active) with CP215; 2.51 µM (active) in the test with CP217. The Potency in the test with CP252 was 3.98 µM (active); in the test with CP256 it was 3.98 µM (active); in the test with CP260 it was 0.631 µM (active); in the test with CP268, 2.87 µM (active); in the test with CP269, 2.56 µM (active); in the test with CP286 it was 2.82 µM (active). Moreover, the Potency in the test on DIV14 was 1.14 µM (active); in the test with DIV17 it was 2.03 µM (active); in the test on JCK it was 3.98 µM (active); in the test with N140, 4.47 µM (active); with P93_24, 3.98 µM (active); in the test with PC15, 3.98 µM (active). Besides, the Potency was 2.87 µM (active) in the test with PC26 and 2 µM (active) in the test on TAB165.

`C=C1CCC2[C@](C)(CO)C(O)CC[C@]2(C)C1C/C=C1/C(=O)OCC1O` (stereo not given in full): the Potency entry with CP268 is “inactive”.

For `CC(/C=C1\SC(=S)N(CC(=O)O)C1=O)=C\c1ccccc1`, the Potency entry with AA1029, with ATS95, in the test on C2A, in the test with CP211, in the test on CP215 and with CP217 was “inactive” throughout. The Potency entry in the test with CP252, with CP256, in the test on CP260, with CP269, with CP286 and in the test with DIV14 was “inactive” in each case. The Potency result in the test with DIV17, in the test on JCK, in the test on N140, in the test with P93_24, in the test on PC15 and in the test with PC26 was “inactive” in each case. Besides, the Potency entry with TAB165 is “inactive”.
